In one assay the test system is Klebsiella pneumoniae. To be noted: Concentration 32 ug.mL-1; ASSAY_TEST Inhibition of Bacterial Growth; detection method Absorption (OD600); MEDIA CAMHB; plate type 384well; NBS; CORNING #3640; time 18 hr.
A further assay has as its system Candida albicans. Conditions: 32 ug/mL.
A further assay relates to Cryptococcus neoformans. Conditions: Concentration 32 ug.mL-1; ASSAY_TEST Inhibition of Fungal Growth; detection method Resazurin; Absorption (OD600-OD570); plate type 384well; NBS; CORNING #3640.

Measured potencies and affinities stand elsewhere.

Usually Inhibition stands for the drop in the measured response relative to a control, in per cent. For the compound `c1ccc(-c2nc3c4cnn(-c5ccccc5)c4ncn3n2)cc1`, the Inhibition is 10.22% in the assay with Klebsiella pneumoniae, -0.93% with Candida albicans and -6.06% with Cryptococcus neoformans.

As to `C#CCN(C)c1nc(OC)c(C#N)c(-c2ccccc2)c1C#N`, the values for the Inhibition in the assay on Klebsiella pneumoniae, in the assay with Candida albicans and in the assay on Cryptococcus neoformans were 15.23%, 4.58% and -56.39%, respectively.

With `N#Cc1cc(C#N)c(NCCC2CCN(Cc3ccccc3)CC2)nc1N`, the Inhibition was 15.31% in the assay on Klebsiella pneumoniae, 0.11% with Candida albicans and -88.16% in the assay with Cryptococcus neoformans.

As to `CCOC(=O)c1c[nH]c2ccc(OC)cc12`, the Inhibition is 1.49% in the assay on Klebsiella pneumoniae, 3.61% with Candida albicans and -7.29% with Cryptococcus neoformans.

Consider `CCC(Cc1ccccc1)NNC(=O)c1cc2ccccc2[nH]1` (stereo not drawn), for which the Inhibition was -8.95% in the assay with Klebsiella pneumoniae, 1.13% in the assay with Candida albicans and -1.62% in the assay on Cryptococcus neoformans.

As to `N#Cc1c(N)nc(N2CCOCC2)c(C#N)c1-c1ccccc1`, the values for the Inhibition in the assay on Klebsiella pneumoniae, in the assay with Candida albicans and in the assay on Cryptococcus neoformans were 3.68%, 1.23% and -3.16%, respectively.

Take `O[C@H]1CC[C@H](NCc2ccccc2)CC1`: the Inhibition in the assay with Klebsiella pneumoniae was 16.79%; in the assay on Candida albicans it was -0.77%; in the assay with Cryptococcus neoformans it was -37.74%.

With `COc1ccc(C2C(C#N)=C(N)Oc3ccc4ccccc4c32)cc1` (stereo not drawn), the Inhibition was 8.69% in the assay with Klebsiella pneumoniae, 1.62% with Candida albicans and -30.57% in the assay with Cryptococcus neoformans.

For `COc1ccc(C2c3ccc4ccccc4c3Oc3nc4c(c(N)c32)CCCC4)c(OC)c1` (stereo not drawn), the Inhibition in the assay on Klebsiella pneumoniae is 4.09%; with Candida albicans, 0.01%; in the assay with Cryptococcus neoformans it was -0.17%.

Consider `O=C1OC(c2ccccc2)=NC12CC2c1ccc([N+](=O)[O-])cc1` (stereo not drawn), for which the Inhibition with Klebsiella pneumoniae was 15.67%; with Candida albicans, 1.56%; in the assay on Cryptococcus neoformans, -2.27%.

Consider `CNC(=O)c1cc2cc(OCc3ccccc3)ccc2n1C`, for which the results for the Inhibition with Klebsiella pneumoniae, in the assay on Candida albicans and in the assay with Cryptococcus neoformans were 4.29%, 3.06% and -45.34%, respectively.
